Laboratory results as given in PubChem BioAssay (NCI).
About 83,000 compounds went through this panel and 20% of them were active in at least one assay; those are over-represented in the sample as a whole.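 Method: cells in 96-well plates; compound added at one concentration; 48 h incubation; percent growth measured; values under 10 scored active.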 A number with no mark means an inactive call. Calls of active or inactive are those of the source.

Tested on: BT-549 breast
Assay: NCI-60 one-dose screen, 48 h (100 = growth as untreated, 0 = no growth, -100 = all killed)
Conditions: 10 µM unless noted
Method: Growth inhibition of the BT-549 human tumor cell line is measured as a screen for anti-cancer activity. Cells are grown in 96 well plates and exposed to the test compound for 48 hours. Compounds are tested at a single concentration, which is 10^-5 M for most compounds. The reported endpoint is percent growth (GI% or GIPRCNT), where numbers from 0 - 100% represent growth inhibition, and numbers from -100% - 0 represent cell death. For example, a value of 40 represents 60% growth inhibition. A value of 0 means no net growth occurred over the course of the experiment. A value of -40 indicates 40% of cells at the beginning of the experiment died by the end of the experiment. A value of -100 means all cells are dead at the end of the experiment.
NCI-60 Human Tumor Cell Lines Screen was performed using the standard one-dose NCI protocol, which is described in more detail at https://dtp.cancer.gov/discovery_development/nci-60/default.htm.
Compounds with GIPRCNT values below 10 were considered active. Activity score was based on GIPRCNT using the following formula: […]
Score is 0 for GIPRCNT values of 100 or above, 50 for GIPRCNT values of 0, and 100 for GIPRCNT values of -100.

In order of rising growth:
1. COc1cccc(-c2nc3sccn3c2-c2ccnc(NCCNS(=O)(=O)c3ccc(C(F)(F)F)cc3)c2)c1  10.4%
2. COc1ccc2nc(NNC(=O)c3cnccn3)c3cccn3c2c1  12.7%
3. CCc1c2c(nc3ccc(OC(=O)OCc4ccc(B5OC(C)(C)C(C)(C)O5)cc4)cc13)-c1cc3c(c(=O)n1C2)COC(=O)[C@]3(O)CC  13.2%
4. COc1cc(C(=O)/C=C/c2c(-c3ccc(F)cc3)nc3sc(C)cn23)cc(OC)c1OC  15%
5. COc1cccc(-c2nn(-c3ccccc3)cc2-c2ccnc(NCCNC(=O)Nc3ccccc3)c2)c1  30.2%
6. COc1ccc(N2CCN(c3nc(-c4cc(OC)c(OC)c(OC)c4)nc4ccccc34)CC2)cc1  39.9%
7. N/C(=N\c1nc2ccccc2s1)NC(=O)Nc1cccc(Cl)c1  42.8%
8. Cc1ccccc1NC(=O)N/C(N)=N/c1nc(-c2cccc([N+](=O)[O-])c2)cs1  51%
9. CCN(CC)CCCC(C)Nc1c2ccc(Cl)cc2nc2ccc(O)cc12 (stereo not given)  64.8%
10. Cc1ccc(N(C(=O)CCc2c[nH]c3ccccc23)[C@H](C(=O)Nc2ccc(Cl)cc2)c2cccc([N+](=O)[O-])c2)cc1  69.7%
11. O=C(/C=C/c1c(Cl)nc2sccn12)c1ccc(F)c(F)c1  71.6%
12. CCCCCCCCCCN(CCCCCCCCCC)CC(=O)c1ccc2cc(Br)c3ccccc3c2c1  72%
13. COc1cc(C2CC(=O)Nc3c2c(C)nn3-c2nc3ccccc3[nH]2)c(OC)c2c1OCO2 (stereo not given)  76%
14. O=C(N=c1oc2ccccc2cc1-c1cc2ccccc2[nH]1)c1ccc(Cl)cc1  76%
15. COc1ccc(-c2nc(SC(C)C)nc(NNC(N)=S)c2C#N)cc1  77.2%
16. NC(N)=Nc1nc2ccccc2n2c1nc1ccccc12  83%
17. Cc1nn(-c2ccccc2)c(Oc2ccc(Cl)cc2)c1/C=N\N=c1/sc2ccccc2n1C  84.1%
18. O=C1NC(=Nc2ccc(Cl)cc2)S/C1=C\c1cn(-c2ccccc2)nc1-c1ccccc1  84.3%
19. CCCCCCN(CCCCCC)c1ccc(/C=C2/SC(=O)N(c3nc(N4CCCC4)nc(N4CCCC4)n3)C2=O)c(C)c1  88.1%
20. Cc1ccc2nc(NC(=O)CSc3nc(Nc4ccc([N+](=O)[O-])cc4)c(C#N)c(-c4ccccc4)n3)sc2c1  91.1%
21. N#Cc1c2c(nn(-c3ccccc3)c1=O)C(O)=C([N+](=O)[O-])C(c1ccccc1)C2 (stereo not given)  91.9%
22. Cc1cc(NCCCCNc2ccnc3cc(Cl)ccc23)nc(Nc2ccc(C(=O)N3CCCC3)cc2)n1  93.2%
23. COc1cc(N2C(=O)c3nccnc3C2=O)cc(OC)c1OC  95.2%
24. COc1ccc(-c2nc3sccn3c2-c2cc(-c3cc(OC)c(OC)c(OC)c3)on2)cc1  98.6%
25. CN(C)c1ccc(/C=C/C(=O)c2cccc(Nc3nc(Nc4ccccc4)nc(Nc4ccccc4)n3)c2)cc1  99.3%
26. C[n+]1cccc(CC(=O)NO)c1  103%
27. Cc1cc(O)c(C2=NN(c3ccc(S(N)(=O)=O)cc3)C(c3ccccc3Cl)C2)cc1Cl (stereo not given)  104%
28. c1c[nH]c(CNC2CCCCC2)c1  105%
29. Cc1occc1-c1n[nH]c(=S)n1N1C(=O)CSC1=S  108%
30. Cc1nn(-c2ccccc2)c2nc3c(c(-c4ccc(Cl)cc4)c12)CNC1(CCSCC1)N3  109%
31. O=C(CSc1nnc(-c2ccc(NC(=O)c3cccnc3)cc2)o1)Nc1cccc(Br)c1  109%
32. Cc1ccc(-c2cc(-c3cccnc3)[nH]c(=O)c2C#N)cc1  111%
33. COc1ccc(-c2csc(C3=C(O)CN(C(C)C)C3=N)n2)cc1OC  112%
34. COc1ccc(Nc2nnc(SCc3ccccc3F)s2)cc1  118%

In the case of `C[n+]1cc2c3c(ccc2c2ccc4cc5c(cc4c21)OCO5)OCO3`, the growth is reported as -91.7% (active).
For `Cn1cc(-c2csc(-c3ccccc3)n2)c2cccnc21`, the growth was -39.4% [100 µM] (active).
With `COC(=O)[C@]12CC[C@@H](C)[C@H](C)[C@@H]1C1=CC[C@@H]3[C@@]4(C)C(C=O)=C[C@@](C)(COC(C)=O)C4=CC[C@@]3(C)[C@]1(C)CC2` the growth was -16% (active).
For `Cc1ccc(Cl)cc1NC(=O)c1cc2ccccc2cc1O`, the growth was -15.6% (active).
With `O=C(NCCCNc1cc(-c2cn(-c3ccccc3)nc2-c2cccc(O)c2)ccn1)c1ccc(F)cc1` the growth was -6.04% (active).
In the case of `Cc1ccc(C(=NN=C(N)N)c2ccc(C)cc2)cc1`, the growth is reported as -24.8% (active).
